Our source for the binding signal values is article PMC7862700, “An all-to-all approach to the identification of sequence-specific readers for epigenetic DNA modifications on cytosine”.

Common to all, as to assay: DAPPL (digital affinity profiling via proximity ligation, sequencing); 10 mM Tris-HCl pH 7.5, 50 mM NaCl, 1 mM DTT, 4% glycerol, room temperature, 30 min; GST-TFs on glutathione beads, 16-mer random dsDNA library, 0.1% formaldehyde crosslink after washing; high values mean tight binding
The target in assay [1] is T1, FEV (Homo sapiens, UniProt Q99581 1-238).
T1 sequence: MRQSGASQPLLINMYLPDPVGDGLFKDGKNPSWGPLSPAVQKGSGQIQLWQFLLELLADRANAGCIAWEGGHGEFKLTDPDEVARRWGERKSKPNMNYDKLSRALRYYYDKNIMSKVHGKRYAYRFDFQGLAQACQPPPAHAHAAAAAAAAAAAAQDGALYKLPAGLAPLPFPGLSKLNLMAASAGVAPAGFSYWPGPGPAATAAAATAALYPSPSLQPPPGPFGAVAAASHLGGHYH
Conditions: protein: recombinant; tags: N-terminal GST; dsDNA, one strand shown. The procedure, abridged: (§1)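 Beads coated with glutathione captured GST-fused human transcription factors that had been expressed in yeast, and the factors were then given DNA barcodes and pooled with a tag-only sample. The pools were incubated with 200 nmole of a random double-stranded 16-mer DNA library in Tris/NaCl/DTT/glycerol buffer for 30 min at room temperature, washed, crosslinked with 0.1% formaldehyde and proximity-ligated with BsaI/T4 ligase at 37 °C for 1 h. PCR amplification and Illumina NextSeq500 sequencing came last. Binding signal is each hexamer's read frequency for a factor divided by its frequency for the tag-only sample.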

In assay [2] the target is ETV5 (Homo sapiens, UniProt P41161 1-510). As to conditions: protein: recombinant; tags: N-terminal GST; dsDNA, one strand shown. In outline:
as §1

For assay [3], the target named is HSF1 (Homo sapiens, UniProt Q00613 1-529). As to conditions: protein: recombinant; tags: N-terminal GST; chain copies: 3; dsDNA, one strand shown. The procedure, abridged:
as §1

Assay [4] concerns the target T2, SPIC (Homo sapiens, UniProt Q8N5J4 1-248).
T2 sequence: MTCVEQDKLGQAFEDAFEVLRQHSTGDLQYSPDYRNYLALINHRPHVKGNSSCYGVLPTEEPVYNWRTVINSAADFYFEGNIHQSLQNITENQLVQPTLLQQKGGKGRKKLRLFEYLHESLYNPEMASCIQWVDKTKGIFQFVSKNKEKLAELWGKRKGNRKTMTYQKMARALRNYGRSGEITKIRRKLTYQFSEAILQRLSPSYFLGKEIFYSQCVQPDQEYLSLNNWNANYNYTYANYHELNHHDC
Conditions: protein: recombinant; tags: N-terminal GST; dsDNA, one strand shown. In outline: as §1

Assay [5] deals with ELF4 (Homo sapiens, UniProt Q99607 1-663). As to conditions: protein: recombinant; tags: N-terminal GST; dsDNA, one strand shown. In outline:
as §1

Assay [6] addresses T3, ELK4 (Homo sapiens, UniProt P28324-2 1-405).
T3 sequence: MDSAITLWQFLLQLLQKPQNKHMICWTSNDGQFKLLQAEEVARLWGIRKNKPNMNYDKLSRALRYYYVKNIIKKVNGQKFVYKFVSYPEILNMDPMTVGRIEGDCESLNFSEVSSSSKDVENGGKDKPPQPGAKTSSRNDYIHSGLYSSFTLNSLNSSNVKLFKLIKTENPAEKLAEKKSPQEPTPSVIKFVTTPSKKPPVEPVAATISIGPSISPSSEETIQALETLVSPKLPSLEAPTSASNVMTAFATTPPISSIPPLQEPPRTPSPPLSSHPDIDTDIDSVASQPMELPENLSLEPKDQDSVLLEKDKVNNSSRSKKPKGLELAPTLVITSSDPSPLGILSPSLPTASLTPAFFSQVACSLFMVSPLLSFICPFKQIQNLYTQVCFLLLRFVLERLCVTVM
Conditions: protein: recombinant; tags: N-terminal GST; dsDNA, one strand shown. In outline:
as §1

Assay [7] has as its target T4, ETV2 (Homo sapiens, UniProt O00321 1-342).
T4 sequence: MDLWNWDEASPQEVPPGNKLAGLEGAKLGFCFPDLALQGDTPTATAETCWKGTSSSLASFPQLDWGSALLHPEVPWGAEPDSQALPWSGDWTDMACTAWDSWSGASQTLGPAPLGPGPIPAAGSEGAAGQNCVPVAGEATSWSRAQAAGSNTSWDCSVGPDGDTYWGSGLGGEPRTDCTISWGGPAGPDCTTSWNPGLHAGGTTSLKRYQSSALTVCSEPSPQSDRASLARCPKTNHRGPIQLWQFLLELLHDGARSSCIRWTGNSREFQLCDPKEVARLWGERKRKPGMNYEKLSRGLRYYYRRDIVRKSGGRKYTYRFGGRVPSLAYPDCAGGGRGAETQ
Conditions: protein: recombinant; tags: N-terminal GST; dsDNA, one strand shown. In outline: as §1

The target of assay [8] is T5, ELF3 (Homo sapiens, UniProt P78545 1-371).
T5 sequence: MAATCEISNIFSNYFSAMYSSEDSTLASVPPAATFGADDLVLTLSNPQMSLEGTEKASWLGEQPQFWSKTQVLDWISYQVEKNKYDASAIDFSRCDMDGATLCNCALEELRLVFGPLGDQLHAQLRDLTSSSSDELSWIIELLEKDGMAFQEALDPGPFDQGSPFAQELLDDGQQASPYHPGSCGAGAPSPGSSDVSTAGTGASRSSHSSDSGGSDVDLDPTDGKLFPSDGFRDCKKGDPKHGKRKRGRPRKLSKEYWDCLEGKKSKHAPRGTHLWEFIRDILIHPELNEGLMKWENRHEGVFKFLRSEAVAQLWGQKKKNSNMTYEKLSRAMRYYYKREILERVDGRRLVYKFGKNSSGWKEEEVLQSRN
As to conditions: protein: recombinant; tags: N-terminal GST; dsDNA, one strand shown. In outline:
as §1

Assay [9] addresses CRX (Homo sapiens, UniProt O43186 1-299). As to conditions: protein: recombinant; tags: N-terminal GST; dsDNA, one strand shown. In outline: as §1
Assay [10] addresses ETV1 (Homo sapiens, UniProt P50549 1-477). Conditions: protein: recombinant; tags: N-terminal GST; dsDNA, one strand shown. The procedure, abridged: as §1
Assay [11] addresses T6, ERF (Homo sapiens, UniProt P50548 1-548).
T6 sequence: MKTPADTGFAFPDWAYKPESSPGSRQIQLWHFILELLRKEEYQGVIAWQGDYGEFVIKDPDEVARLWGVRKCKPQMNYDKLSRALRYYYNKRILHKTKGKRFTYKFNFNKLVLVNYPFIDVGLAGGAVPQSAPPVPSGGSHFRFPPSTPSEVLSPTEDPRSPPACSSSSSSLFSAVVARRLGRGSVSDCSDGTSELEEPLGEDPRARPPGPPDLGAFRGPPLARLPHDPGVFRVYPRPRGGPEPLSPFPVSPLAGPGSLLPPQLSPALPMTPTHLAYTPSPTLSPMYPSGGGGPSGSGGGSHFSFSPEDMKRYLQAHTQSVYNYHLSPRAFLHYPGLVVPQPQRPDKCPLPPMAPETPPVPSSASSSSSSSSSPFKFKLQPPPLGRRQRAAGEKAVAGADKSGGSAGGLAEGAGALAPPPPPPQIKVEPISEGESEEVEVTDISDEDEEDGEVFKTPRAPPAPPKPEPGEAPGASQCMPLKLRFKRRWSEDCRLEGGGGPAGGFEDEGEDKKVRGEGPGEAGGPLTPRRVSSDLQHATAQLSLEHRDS
Conditions: protein: recombinant; tags: N-terminal GST; dsDNA, one strand shown. The procedure, abridged:
as §1

Assay [12] deals with T7, ETV3L (Homo sapiens, UniProt Q6ZN32 1-361).
T7 sequence: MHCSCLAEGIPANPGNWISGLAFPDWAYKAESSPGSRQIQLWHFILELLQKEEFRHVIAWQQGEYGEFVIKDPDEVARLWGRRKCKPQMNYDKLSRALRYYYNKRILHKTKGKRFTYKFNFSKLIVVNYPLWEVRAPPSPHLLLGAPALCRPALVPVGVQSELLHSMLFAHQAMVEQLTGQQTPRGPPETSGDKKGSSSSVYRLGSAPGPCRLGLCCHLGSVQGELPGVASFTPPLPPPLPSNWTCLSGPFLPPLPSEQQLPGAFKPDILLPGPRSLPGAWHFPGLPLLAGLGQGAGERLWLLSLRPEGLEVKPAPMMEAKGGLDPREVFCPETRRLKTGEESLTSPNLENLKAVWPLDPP
Conditions: protein: recombinant; tags: N-terminal GST; dsDNA, one strand shown. In outline: as §1

The target in assay [13] is T8, ETS2 (Homo sapiens, UniProt P15036 1-469).
T8 sequence: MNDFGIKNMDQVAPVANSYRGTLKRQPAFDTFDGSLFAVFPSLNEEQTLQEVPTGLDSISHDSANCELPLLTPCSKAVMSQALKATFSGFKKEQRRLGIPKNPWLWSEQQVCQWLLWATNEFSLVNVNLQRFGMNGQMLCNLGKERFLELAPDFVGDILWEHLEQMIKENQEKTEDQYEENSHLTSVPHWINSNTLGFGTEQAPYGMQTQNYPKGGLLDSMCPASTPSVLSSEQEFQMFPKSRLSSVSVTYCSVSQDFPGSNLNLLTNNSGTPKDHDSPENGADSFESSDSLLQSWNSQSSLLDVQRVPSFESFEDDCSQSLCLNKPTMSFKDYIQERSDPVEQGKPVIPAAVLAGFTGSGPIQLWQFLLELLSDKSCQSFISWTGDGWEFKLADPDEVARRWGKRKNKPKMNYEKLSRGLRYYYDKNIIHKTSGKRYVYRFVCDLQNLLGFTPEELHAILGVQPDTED
Conditions: protein: recombinant; tags: N-terminal GST; dsDNA, one strand shown. The procedure, abridged:
as §1

Assay [14] deals with T9, SPDEF (Homo sapiens, UniProt O95238 1-335).
T9 sequence: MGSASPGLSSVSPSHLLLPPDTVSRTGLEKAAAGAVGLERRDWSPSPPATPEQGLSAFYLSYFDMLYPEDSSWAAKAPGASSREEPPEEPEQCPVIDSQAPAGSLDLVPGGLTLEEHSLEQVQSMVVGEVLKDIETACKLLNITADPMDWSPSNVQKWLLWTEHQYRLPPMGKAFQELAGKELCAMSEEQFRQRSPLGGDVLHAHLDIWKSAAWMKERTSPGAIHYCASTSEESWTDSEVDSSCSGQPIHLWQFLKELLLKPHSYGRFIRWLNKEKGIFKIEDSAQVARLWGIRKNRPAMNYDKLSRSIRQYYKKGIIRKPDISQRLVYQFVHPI
As to conditions: protein: recombinant; tags: N-terminal GST; dsDNA, one strand shown. The procedure, abridged:
as §1

In assay [15] the target is T10, ETV7 (Homo sapiens, UniProt Q9Y603 1-341).
T10 sequence: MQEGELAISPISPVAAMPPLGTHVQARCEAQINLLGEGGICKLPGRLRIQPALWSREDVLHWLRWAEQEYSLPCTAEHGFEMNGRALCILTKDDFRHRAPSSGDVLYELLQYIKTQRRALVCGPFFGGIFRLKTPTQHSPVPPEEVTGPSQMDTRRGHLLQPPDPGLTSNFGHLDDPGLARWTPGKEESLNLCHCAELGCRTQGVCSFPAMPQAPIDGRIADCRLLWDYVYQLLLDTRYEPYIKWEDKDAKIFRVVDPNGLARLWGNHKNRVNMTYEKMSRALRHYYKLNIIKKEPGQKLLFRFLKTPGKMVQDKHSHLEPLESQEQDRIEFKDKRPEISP
Conditions: protein: recombinant; tags: N-terminal GST; dsDNA, one strand shown. In outline:
as §1

The target in assay [16] is T11, ELF5 (Homo sapiens, UniProt Q9UKW6-2 1-255).
T11 sequence: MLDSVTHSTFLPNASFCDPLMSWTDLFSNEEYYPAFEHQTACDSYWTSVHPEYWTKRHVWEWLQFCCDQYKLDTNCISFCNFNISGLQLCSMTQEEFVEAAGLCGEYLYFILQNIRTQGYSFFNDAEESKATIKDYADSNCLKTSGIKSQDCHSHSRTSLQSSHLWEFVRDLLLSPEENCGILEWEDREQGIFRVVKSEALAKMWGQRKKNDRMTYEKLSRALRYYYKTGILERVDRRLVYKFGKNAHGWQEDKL
Conditions: protein: recombinant; tags: N-terminal GST; dsDNA, one strand shown. The procedure, abridged:
as §1

The target of assay [17] is T12, ETV3 (Homo sapiens, UniProt P41162-2 1-143).
T12 sequence: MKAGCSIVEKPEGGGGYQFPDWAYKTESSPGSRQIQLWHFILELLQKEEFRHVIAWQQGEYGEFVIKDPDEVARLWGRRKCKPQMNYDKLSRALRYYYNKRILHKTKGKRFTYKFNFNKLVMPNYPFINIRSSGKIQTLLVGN
Conditions: protein: recombinant; tags: N-terminal GST; dsDNA, one strand shown. In outline: as §1

Assay [18] concerns the target ETV6 (Homo sapiens, UniProt P41212 1-452). Conditions: protein: recombinant; tags: N-terminal GST; dsDNA, one strand shown. The procedure, abridged:
as §1

Chain of HSF1 (Q00613 whole entry): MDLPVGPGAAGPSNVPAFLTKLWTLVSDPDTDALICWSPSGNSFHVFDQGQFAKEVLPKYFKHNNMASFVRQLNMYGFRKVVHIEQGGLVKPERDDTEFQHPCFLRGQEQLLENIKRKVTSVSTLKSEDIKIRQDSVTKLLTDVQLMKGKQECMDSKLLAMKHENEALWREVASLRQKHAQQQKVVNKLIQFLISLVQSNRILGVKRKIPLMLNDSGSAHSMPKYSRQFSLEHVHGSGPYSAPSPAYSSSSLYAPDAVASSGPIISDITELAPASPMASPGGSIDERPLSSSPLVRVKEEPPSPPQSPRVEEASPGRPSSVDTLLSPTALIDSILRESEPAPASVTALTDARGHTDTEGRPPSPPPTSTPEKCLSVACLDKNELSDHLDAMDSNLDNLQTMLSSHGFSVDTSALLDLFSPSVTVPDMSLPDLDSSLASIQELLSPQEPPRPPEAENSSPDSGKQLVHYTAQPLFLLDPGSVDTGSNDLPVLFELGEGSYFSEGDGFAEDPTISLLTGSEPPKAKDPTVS
Chain of ELF4 (Q99607 whole entry): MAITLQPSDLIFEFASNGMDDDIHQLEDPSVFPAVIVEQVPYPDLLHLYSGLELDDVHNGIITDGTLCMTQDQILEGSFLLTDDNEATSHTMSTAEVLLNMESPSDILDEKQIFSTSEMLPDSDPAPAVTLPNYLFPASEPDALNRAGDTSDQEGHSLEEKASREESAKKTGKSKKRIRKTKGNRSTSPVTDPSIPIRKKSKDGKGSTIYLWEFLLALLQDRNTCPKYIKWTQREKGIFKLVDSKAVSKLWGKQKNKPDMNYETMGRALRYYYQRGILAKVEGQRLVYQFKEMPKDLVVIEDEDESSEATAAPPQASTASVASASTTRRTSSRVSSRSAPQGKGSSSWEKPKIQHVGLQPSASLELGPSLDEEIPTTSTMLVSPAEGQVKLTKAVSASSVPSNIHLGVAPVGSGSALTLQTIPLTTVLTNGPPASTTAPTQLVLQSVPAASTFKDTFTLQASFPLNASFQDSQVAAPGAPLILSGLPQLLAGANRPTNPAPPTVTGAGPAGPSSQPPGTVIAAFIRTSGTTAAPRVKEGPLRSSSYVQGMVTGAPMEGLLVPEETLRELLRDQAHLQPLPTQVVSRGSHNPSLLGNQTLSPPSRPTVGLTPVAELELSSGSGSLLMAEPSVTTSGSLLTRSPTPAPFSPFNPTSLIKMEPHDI
Chain of CRX (O43186 whole entry): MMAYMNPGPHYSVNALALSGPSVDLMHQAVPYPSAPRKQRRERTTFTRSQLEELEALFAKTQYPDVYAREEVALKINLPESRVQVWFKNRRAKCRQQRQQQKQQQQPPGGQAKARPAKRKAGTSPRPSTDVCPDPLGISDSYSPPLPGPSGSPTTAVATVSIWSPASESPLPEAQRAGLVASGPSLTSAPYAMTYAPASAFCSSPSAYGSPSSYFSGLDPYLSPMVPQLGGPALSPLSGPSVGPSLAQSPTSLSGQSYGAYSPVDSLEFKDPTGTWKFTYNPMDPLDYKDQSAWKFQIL
Chain of ETV1 (P50549 whole entry): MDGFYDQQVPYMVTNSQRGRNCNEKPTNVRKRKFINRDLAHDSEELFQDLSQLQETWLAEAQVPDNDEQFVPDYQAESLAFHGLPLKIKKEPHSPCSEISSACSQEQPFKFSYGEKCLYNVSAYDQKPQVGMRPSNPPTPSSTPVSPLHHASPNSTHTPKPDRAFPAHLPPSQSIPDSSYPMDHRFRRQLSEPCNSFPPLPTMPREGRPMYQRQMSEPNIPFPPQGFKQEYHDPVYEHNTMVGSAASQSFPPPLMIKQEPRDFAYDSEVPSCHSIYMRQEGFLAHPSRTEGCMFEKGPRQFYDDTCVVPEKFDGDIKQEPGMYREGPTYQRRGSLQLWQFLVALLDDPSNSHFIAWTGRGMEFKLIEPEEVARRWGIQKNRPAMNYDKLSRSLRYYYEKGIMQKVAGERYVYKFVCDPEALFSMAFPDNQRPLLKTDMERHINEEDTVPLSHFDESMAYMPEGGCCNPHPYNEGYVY
Chain of ETV5 (P41161 whole entry): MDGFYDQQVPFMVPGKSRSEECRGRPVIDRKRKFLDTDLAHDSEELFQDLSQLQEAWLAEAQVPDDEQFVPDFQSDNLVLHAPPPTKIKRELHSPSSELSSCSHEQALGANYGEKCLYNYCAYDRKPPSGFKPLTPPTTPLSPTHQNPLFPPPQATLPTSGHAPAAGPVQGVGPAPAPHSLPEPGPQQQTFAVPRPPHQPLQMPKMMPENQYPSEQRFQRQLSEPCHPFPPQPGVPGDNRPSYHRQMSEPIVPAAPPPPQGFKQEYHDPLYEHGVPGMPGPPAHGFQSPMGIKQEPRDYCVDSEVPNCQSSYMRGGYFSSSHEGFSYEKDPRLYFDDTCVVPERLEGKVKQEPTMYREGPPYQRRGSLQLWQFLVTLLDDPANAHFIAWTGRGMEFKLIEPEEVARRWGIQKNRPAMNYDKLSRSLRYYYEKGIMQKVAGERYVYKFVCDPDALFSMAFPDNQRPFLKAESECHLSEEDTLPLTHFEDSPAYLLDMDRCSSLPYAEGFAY
Chain of ETV6 (P41212 whole entry): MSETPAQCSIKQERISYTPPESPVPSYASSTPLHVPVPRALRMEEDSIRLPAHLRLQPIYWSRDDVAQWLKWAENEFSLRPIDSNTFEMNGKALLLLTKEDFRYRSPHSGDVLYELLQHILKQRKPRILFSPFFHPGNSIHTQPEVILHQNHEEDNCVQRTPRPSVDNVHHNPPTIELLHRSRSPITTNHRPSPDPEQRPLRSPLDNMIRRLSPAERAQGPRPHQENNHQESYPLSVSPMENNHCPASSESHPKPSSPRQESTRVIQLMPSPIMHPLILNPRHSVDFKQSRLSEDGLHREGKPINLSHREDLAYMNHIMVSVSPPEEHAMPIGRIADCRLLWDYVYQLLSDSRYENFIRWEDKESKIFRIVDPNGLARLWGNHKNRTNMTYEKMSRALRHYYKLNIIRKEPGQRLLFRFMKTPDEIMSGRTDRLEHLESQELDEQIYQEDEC

For AATACG, the binding signal is 1.19 fold enrichment (6-mer frequency, TF over GST control) in [1]; 1.27 fold enrichment (6-mer frequency, TF over GST control) in [2]; 1.26 fold enrichment (6-mer frequency, TF over GST control) in [3]; 1.17 fold enrichment (6-mer frequency, TF over GST control) in assay [4]; 1.29 fold enrichment (6-mer frequency, TF over GST control) in assay [5]; 1.02 fold enrichment (6-mer frequency, TF over GST control) in assay [6]. For the same sequence, the binding signal in assay [7] is 1.19 fold enrichment (6-mer frequency, TF over GST control); in assay [8], 1.24 fold enrichment (6-mer frequency, TF over GST control); in [9], 1.36 fold enrichment (6-mer frequency, TF over GST control); in assay [10] it was 1.28 fold enrichment (6-mer frequency, TF over GST control); in assay [11] it was 1.23 fold enrichment (6-mer frequency, TF over GST control); in assay [12], 1.23 fold enrichment (6-mer frequency, TF over GST control). Also, the binding signal in assay [13] was 1.28 fold enrichment (6-mer frequency, TF over GST control); in [14] it was 1.24 fold enrichment (6-mer frequency, TF over GST control); in assay [15], 1.12 fold enrichment (6-mer frequency, TF over GST control); in [16], 1.27 fold enrichment (6-mer frequency, TF over GST control); in assay [17] it was 1.19 fold enrichment (6-mer frequency, TF over GST control); in assay [18], 1.26 fold enrichment (6-mer frequency, TF over GST control).
